An excerpt weighted towards active compounds, which were near 6.2% of everything screened.
ATXN2 expr inh: ATXN2 expression inhibition. 360,000 compounds, 0.72% hits. HEK-293 ATXN2-luciferase reporter, luminescence, 24 h. Potency, µM (series often up to 57 µM), for inactives: at the highest dose activity change, negative = inhibition, hits mostly inhibitors; note: % is set by controls: 0 for no effect and ±100 for the full control effect; nearly all actives have a fitted effect of over 55% in size
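qHTS (up to 57 uM final) was run with 24 h compound exposure of reporter cells at 37 °C. Each well was multiplexed: SteadyGlo luminescence measured ATXN2-luciferase expression after a fluorogenic Gly-Phe-AFC viability readout (25 uM final).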
S2 tox: viability counter-screen for ATXN expression inhibitors; Potency, µM (titrated, usually from 56.7 µM), most hits filed as cytotoxic; 400,000 compounds, 0.49% hits; S2 cells (HEK-293 line with an ATXN2-luciferase reporter) viability, CellTiter-Fluor protease fluorescence, 24 h; note: nearly all actives have a fitted effect of over 40% in size
HT1080 IDH1KD tx: HT-1080 IDH1 knockdown cell toxicity (counter line) | Potency, µM (titrated, usually from 46.1 µM), for the others: at the top dose activity, negative = toxicity, hits mostly cytotoxic | HT-1080 IDH1 knockdown viability, ATP luminescence, 48 h | 360,000 compounds, 2% hits;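 note: 0% = DMSO wells and -100% = cell-free medium wells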
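IDH1KD HT-1080 cells, 750/well, RPMI + 5% FBS; compound pinned after 2 h settling; 48 h, 37 °C; CellTiter-Glo luminescence; % activity normalised to DMSO and no-cell wells; curves fitted, classed by r2 and efficacy.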
KB-3-1 cytotox: KB-3-1 parental cell cytotoxicity; KB-3-1 viability, CellTiter-Glo ATP luminescence, 72 h; Potency, µM (top dose mostly 46.1 µM), actives largely listed as cytotoxic; 400,000 compounds, 1.4% hits; AID 1347075; note: % is set by controls: 0 for no effect and ±100 for the full control effect; nearly all actives have a fitted effect of over 60% in size
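Screening of KB-3-1 cells (DMEM, 10% FBS, phenol-red free) ran from lowest to highest compound concentration; after 72 h at 37 °C viability was read luminescently and curves fitted.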
HT1080NT lethal: kills 2HG-producing HT-1080-NT fibrosarcoma cells | AID 686970 | Potency, µM (series often up to 46.1 µM), inactives show at the top dose activity, negative = less viability, hits mostly cytotoxic | HT-1080-NT fibrosarcoma viability, CellTiter-Glo ATP luminescence, 48 h | 360,000 compounds, 1.6% hits;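 note: NT is the 2HG producing partner of a matched IDH1 knockdown line; 0% = DMSO-treated cells and -100% = media-only wells without cells; nearly all actives have a fitted effect of over 55% in size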
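HT-1080-NT; 750 cells/well; 5% FBS RPMI; 48 h compound, 37 degrees C; CellTiter-Glo luminescence; curve fitting and curve-class assignment.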
KB-V1 cytotox: KB-V1 MDR subline cytotoxicity. KB-V1 MDR cells viability, CellTiter-Glo, 72 h. Potency, µM (highest dose often 46.1 µM), usual class: cytotoxic. 400,000 compounds, 3.4% hits; note: % is set by controls: 0 for no effect and ±100 for the full control effect; nearly all actives have a fitted effect of over 60% in size
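KB-V1 cells (P-gp-expressing MDR subline of KB-3-1) in phenol-red-free DMEM with 10% FBS were exposed to library compounds over a concentration series for 72 h at 37 degrees C. Viability read by CellTiter-Glo luminescence; concentration-effect curves fitted after normalization.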
An asterisk follows results filed as active; i = inactive; ? = inconclusive; · = no result given. Calls come from the whole dose curve; as a rule, active = well fitted curve in the direction sought with a large enough effect; inconclusive = small, poorly fitted or top-dose-only effect, or another doubt; inactive = no such curve, though single readings can be large; an effect the other way counts as inactive or inconclusive. Potency is the fitted concentration of half-maximal effect.

SMILES | ATXN2 expr inh | S2 tox | HT1080 IDH1KD tx | KB-3-1 cytotox | HT1080NT lethal | KB-V1 cytotox
O=S(=O)(CCSc1nc2ccccc2o1)c1nc2ccccc2s1 | 28.2µM* | · | 6.31µM* | i | 10µM* | i
COc1ccc(-n2c(C)nn(C)c2=O)cc1 | -0.9% | i | 16.7% | i | 1.6% | i
CC1(C(=O)NCc2ccccc2Br)CCN1Cc1ccc(-c2ccccc2)o1 (configuration not stated) | -9.1% | i | ? | 5.17µM* | ? | 20.6µM*
CN1CCN(C(=O)CCN2C(=O)/C(=C\c3ccc(Cl)cc3)SC2=S)CC1 | 20.5% | i | 0.4% | i | 2.6% | i
COc1ccc(C(=O)c2oc3ccccc3c2NC(=O)c2nc(SC)ncc2Cl)cc1Cl | 5.1% | i | · | i | · | i
CCOC(=O)C1=CCN(S(=O)(=O)c2ccc(C)cc2)C1c1ccccc1 (configuration not stated) | -20.0% | ? | 1.3% | i | -1.6% | i
CCc1ccc(C2N3CC4(C)CN2CC(c2ccccc2)(C3)C4=O)cc1 (configuration not stated) | 3.9% | i | · | i | · | ?
O=[N+]([O-])c1ccc(O)c(CSc2nnnn2-c2ccccc2)c1 | -5.5% | i | -0.3% | i | -2.5% | i
COc1ccccc1NC(=S)N(Cc1ccco1)Cc1cc2cc(C)c(C)cc2[nH]c1=O | -4.9% | ? | 7.31µM* | ? | ? | 2.59µM*
Cc1ccc(-n2[nH]c(C)c(/C=N/Nc3ccc([N+](=O)[O-])cc3[N+](=O)[O-])c2=O)cc1 | ? | · | 23.1µM* | ? | ? | 16.4µM*
O=C(c1ccccn1)N(Cc1ccco1)C1(C(=O)NC2CCCCC2)CCCCC1 | -13.5% | i | 0.8% | i | 0.7% | 9.2µM*
CCCCNC(=S)Nc1ccc(Cl)cc1 | 15.4% | i | -3.1% | i | -3.8% | 16.4µM*
COC(=O)c1ccccc1NC(=S)N(Cc1ccc2c(c1)OCO2)Cc1cc2cc(OC)ccc2[nH]c1=O | -10.8% | i | -2.5% | i | 1.3% | 18.4µM*
Fc1ccc(-c2csc3ncnc(N4CCN(Cc5ccccc5)CC4)c23)cc1 | -2.3% | ? | 6.2% | · | 6.6% | ·
C/C(=N\NC(=O)c1ccccc1)c1ccc(NC(=O)c2cccs2)cc1 | 2.6% | i | -1.6% | i | -0.7% | i
COc1ccccc1NC(=O)N(Cc1ccc2c(c1)OCO2)Cc1nc2ccccc2c(=O)[nH]1 | -6.1% | i | 11.8% | i | 7.0% | i
Cc1ccc(C(=O)c2cc([N+](=O)[O-])ccc2N2CCOCC2)cc1C | -24.9% | ? | 1.84µM* | 16.4µM* | ? | 3.66µM*
CCN(CC)C(=S)Nc1ccc(Cl)c(Cl)c1 | 3.2% | i | 10.5% | ? | 4.2% | 23.1µM*
O=C(C[n+]1cccc(Cl)c1)c1ccc(O)c(O)c1 | · | · | · | ? | · | i
Cc1ccc(-c2cc(C(=O)N3CCCc4ccccc43)c3ccccc3n2)cc1 | 1.5% | i | -1.3% | ? | -2.8% | 23.1µM*
COc1cccc(-c2nc(N3CCCC3)c3ccccc3n2)c1O | 14.9% | i | 5.3% | i | 9.3% | i
CC(=O)N1CCc2c(sc3c2c(=O)n(CCc2ccccc2)c(=O)n3Cc2cccc(C)c2)C1 | -3.5% | i | · | i | · | i
O=S(=O)(NCC(Nc1ccccc1)c1ccccc1)c1ccc(Cl)cc1 (configuration not stated) | ? | ? | -10.9% | i | -16.3% | 20.6µM*
COc1cccc(/C=C/c2nc(C#N)c(NCCN(C)C)o2)c1 | 2.2% | i | · | i | · | i
CC(=O)N1N=C(c2ccc3nccnc3c2)CC1c1ccccc1 (configuration not stated) | 1.2% | i | 0.6% | i | 5.0% | i
COc1ccc(-c2cccc(-c3cc(=O)oc4cc(OC)cc(OC)c34)c2)cc1 | 5.8% | i | 0.581µM* | 0.651µM* | ? | 1.16µM*
Cc1ccc(C)c(Sc2ccc(NC(=O)CCl)cc2)c1 | ? | ? | -19.0% | 20.6µM* | -15.7% | ?
